PubChem BioAssay
Calls of active or inactive are those of the source.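 The calls were made as follows, unless noted: active = fluorescence slope after compound addition differing from the mean of all screened samples at 99.7% confidence, in either direction; inactive = the rest.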

Tests used:
[1] = inhibitors of TNFa-induced NFkB p65 translocation, primary screen, imaging, HUVEC, MLSMR starter and 10KST1 sets (AID 438;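 active = inhibition above 20% together with a positive visual image hit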;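 also: compound added about 3h40 before a 20 min TNFalpha stimulation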;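 as to inhibition: signal is the nuclear over cytoplasmic p65 intensity ratio per well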); details: HUVEC TNFa-induced p65 nuclear translocation; cell count: measured here: nuclei count (cytotoxicity indicator), at 2.08 µM; inhibition: at 2 µM, stronger effect = higher value, 0% TNFa-plus-vehicle, 100% no-TNFa wells
[2] = inhibitors of mutant huntingtin aggregation, primary screen, imaging, exon1htt(103Q)mCFP cells, high-content imaging (AID 483;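 active = visual image review flags a hit and inhibition of aggregation exceeds 20%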;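 also: compound exposure lasted 3 days before fixation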;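 as to nuclei count: percent of the per-plate median nuclei count of sample wells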); details: exon1htt(103Q)mCFP cell line, aggregate imaging, at 2 µM; inhibition of aggregation: stronger effect = higher value; nuclei count: measured here: cell count, toxicity
[3] = inhibitors of E-selectin induction by TNFa, primary screen, imaging, HUVEC, immunofluorescence, MLSMR starter and 10KST1 sets (AID 487;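 active = visually confirmed hit in the image check and inhibition above 20%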;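 as to inhibition: signal is fraction of cell area covered by stained E-selectin grains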;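 as to nuclei count: 100% = median nuclei count of all wells on the same plate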); details: HUVEC TNFalpha-induced E-selectin immunofluorescence imaging, at 2 µM; inhibition: stronger effect = higher value; nuclei count: measured here: cell number, toxicity
[4] = molecular target: Voltage-gated potassium channel subunit beta-2 (Rattus norvegicus) (UniProt P62483); test: KvBeta enzyme negative modulators, primary screen, biochemical, NADPH fluorescence (AID 622;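 active = fluorescence slope higher than the sample average by over 3 SD, cut at about -0.22 in these data, passing the limit was not always enough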;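 also: slope of raw intensity against log time taken from 70 to 1610 s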); details: recombinant KvBeta, 4-cyanobenzaldehyde reduction, at 10 µM, stronger effect = higher value
[5] = molecular target: Voltage-gated potassium channel subunit beta-2 (Rattus norvegicus) (UniProt P62483); test: KvBeta positive modulators, primary screen, biochemical, NADPH fluorescence (AID 623;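 active = NADPH fluorescence slope more negative than the mean of all samples by about 3 SD, 99.7% confidence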;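 also: fluorescence intensity change per second fitted from 20 to 320 s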); details: Recombinant KvBeta, NADPH fluorescence decrease slope, 10 min; at 10 µM; stronger effect = lower value
[6] = molecular target: Alpha-2C adrenergic receptor (Homo sapiens) (UniProt P18825); test: modulators of alpha2C/GIRK thallium flux, primary screen, cell-based, HEK293 alpha2C/GIRK1/2 (AID 624); details: thallium flux BTC fluorescence, at 10 µM, actives lie on both sides;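 also: slope of fluorescence ratio to pre-addition baseline per second over 15 to 24 s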
[7] = inhibitors of Sendai virus-induced IRF3 signaling, primary screen, TLR/RLR signaling modifier project, cell-based, Sendai virus stimulus, luciferase, 10K MLSCN set (AID 602276;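 active = inhibition at or above 50% at 10 µM; inactive = inhibition below 50%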;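 also: firefly luciferase from ISG56 promoter only with Renilla not read in this screen; 0% = Sendai virus plus DMSO and 100% = medium plus DMSO without virus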); details: HEK293 RL24 IRF3 luciferase reporter, at 10 µM, stronger effect = higher value
[8] = inhibitors of poly I:C-induced TLR3 signaling, primary screen, cell-based, poly I:C stimulus, luciferase, 10K MLSCN set (AID 602277;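 active = inhibition of the reporter signal at or above 50%; inactive = inhibition below 50%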); details: HEK293-TLR3 RL24 IRF3 luciferase reporter, at 10 µM, stronger effect = higher value

Alpha-2C adrenergic receptor (Homo sapiens), sequence (P18825 whole entry, looked up): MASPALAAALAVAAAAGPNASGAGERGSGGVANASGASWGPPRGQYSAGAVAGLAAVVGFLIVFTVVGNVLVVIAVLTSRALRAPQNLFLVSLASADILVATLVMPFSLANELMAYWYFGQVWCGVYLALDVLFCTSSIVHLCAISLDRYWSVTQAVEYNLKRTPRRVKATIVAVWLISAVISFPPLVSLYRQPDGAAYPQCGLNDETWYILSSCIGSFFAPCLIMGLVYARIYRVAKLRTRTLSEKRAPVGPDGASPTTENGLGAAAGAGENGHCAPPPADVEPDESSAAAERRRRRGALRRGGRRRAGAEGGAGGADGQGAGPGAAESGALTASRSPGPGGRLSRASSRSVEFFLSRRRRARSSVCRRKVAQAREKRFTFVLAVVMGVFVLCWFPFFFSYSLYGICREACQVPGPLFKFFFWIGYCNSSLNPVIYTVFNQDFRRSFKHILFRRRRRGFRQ
Voltage-gated potassium channel subunit beta-2 (Rattus norvegicus), sequence (P62483 whole entry, looked up): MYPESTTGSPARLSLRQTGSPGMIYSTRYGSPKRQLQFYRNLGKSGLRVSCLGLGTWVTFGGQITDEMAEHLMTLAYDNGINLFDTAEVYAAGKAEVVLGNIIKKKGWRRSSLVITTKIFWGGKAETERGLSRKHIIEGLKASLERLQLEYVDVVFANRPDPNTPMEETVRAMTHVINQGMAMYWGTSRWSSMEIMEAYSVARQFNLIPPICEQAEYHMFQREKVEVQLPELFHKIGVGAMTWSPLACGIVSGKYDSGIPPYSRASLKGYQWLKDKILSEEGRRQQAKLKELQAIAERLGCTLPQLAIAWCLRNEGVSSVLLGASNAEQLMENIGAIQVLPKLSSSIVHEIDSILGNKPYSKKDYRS

| Compound | cell count [1] | inhibition [1] | inhibition of aggregation [2] | nuclei count [2] [%] | inhibition [3] | nuclei count [3] [%] | fluorescence slope [4] | NADPH fluorescence slope [5] | slope [6] | inhibition [7] | inhibition [8] |
| --- | --- | --- | --- | --- | --- | --- | --- | --- | --- | --- | --- |
| COc1ccc(C(=O)Nc2ccc(S(=O)(=O)Nc3onc(C)c3C)cc2)cc1 | 501 | 3.7% (inactive) | -4.3% (inactive) | 110 | 16.1% (inactive) | 111 | -0.354 (inactive) | -5.4e-05 (inactive) | 0.00607 (inactive) | 4.94% (inactive) | 2% (inactive) |
| Cc1cc(C(=O)NCCCc2ccccc2)no1 | 765 | -8.2% (inactive) | 0% (inactive) | 105 | -58% (inactive) | 120 | -0.358 (inactive) | -1.1e-05 (inactive) | 0.00425 (inactive) | -11.5% (inactive) | -13.4% (inactive) |
| Cc1cc(=O)oc2cc(OCC#N)ccc12 | 823 | -2.9% (inactive) | -19.8% (inactive) | 95.4 | -66.4% (inactive) | 128 | -0.521 (inactive) | -3.5e-05 (inactive) | 0.0067 (inactive) | 8.92% (inactive) | 27.1% (inactive) |
| CCOC(=O)C1CCCN(CCC(C)c2ccccc2)C1 (stereo not drawn) | 469 | -2.7% (inactive) | 2.6% (inactive) | 92.9 | 25% (inactive) | 76.3 | -0.612 (inactive) | -4.1e-05 (inactive) | 0.00315 (inactive) | 14.2% (inactive) | 29.6% (inactive) |
| N#CCCN1CCN(S(=O)(=O)c2ccc(S(=O)(=O)NC3CCCCC3)cc2)CC1 | 645 | -2.4% (inactive) | -20.2% (inactive) | 124 | -47.2% (inactive) | 115 | -0.584 (inactive) | -4.3e-06 (inactive) | 0.00631 (inactive) | 14.1% (inactive) | 32.4% (inactive) |
| COC(=O)c1ccc(C2CC(=O)Nc3cc(OC)c(OC)c(OC)c32)cc1 (stereo not drawn) | 416 | 3.3% (inactive) | 11.2% (inactive) | 90.4 | -82.3% (inactive) | 157 | -0.424 (inactive) | -3.3e-05 (inactive) | 0.00514 (inactive) | 11.7% (inactive) | 25.2% (inactive) |
| CCOC(=O)CN1CC23C=CC(O2)C(C(=O)Nc2ccc(OC)cc2OC)C3C1=O (stereo not drawn) | 563 | 8% (inactive) | 8.7% (inactive) | 81.1 | -54% (inactive) | 116 | -0.574 (inactive) | -1.5e-05 (inactive) | 0.00618 (inactive) | 8.81% (inactive) | 32% (inactive) |
| CCN1CCN(Cc2nc3c(c(=O)n(C)c(=O)n3C)n2CC(=O)c2ccccc2)CC1 | 465 | -1.8% (inactive) | -8.6% (inactive) | 89.6 | -9.3% (inactive) | 106 | -0.556 (inactive) | -3e-05 (inactive) | 0.00683 (inactive) | 6.82% (inactive) | 38.5% (inactive) |
| Cc1cc(N2CCN(c3ccccn3)CC2)n2nc(C)nc2n1 | 435 | 3.5% (inactive) | -16.4% (inactive) | 105 | -4.2% (inactive) | 111 | -0.376 (inactive) | -3.3e-05 (inactive) | 0.00609 (inactive) | 12.8% (inactive) | -7.58% (inactive) |
| CCOc1ccc(S(=O)(=O)n2nc(C)cc2C)c2ccccc12 | 355 | -5.4% (inactive) | 0.3% (inactive) | 108 | -52.3% (inactive) | 115 | -0.347 (inactive) | 2e-05 (inactive) | 0.00571 (inactive) | -0.884% (inactive) | -17.2% (inactive) |
| CCOc1cccc(-n2nnnc2-c2ccc(OC)cc2)c1 | 208 | 1.2% (inactive) | -34.6% (inactive) | 3.6 | -13.7% (inactive) | 112 | -0.591 (inactive) | -1.5e-05 (inactive) | 0.00569 (inactive) | 43% (inactive) | 61.2% (active) |
| COc1ccc(-c2noc(CCN3C(=O)c4ccccc4C3=O)n2)cc1OC | 555 | 7.6% (inactive) | -3.7% (inactive) | 108 | 28.6% (inactive) | 104 | -0.497 (inactive) | -2.8e-05 (inactive) | 0.00665 (inactive) | -0.74% (inactive) | 26.4% (inactive) |
| c1cn(C23CC4CC(CC(C4)C2)C3)cn1 | 362 | 0.8% (inactive) | -9.2% (inactive) | 108 | 45.7% (inactive) | 110 | -0.489 (inactive) | -5.6e-05 (inactive) | 0.00411 (inactive) | 11.8% (inactive) | 16.7% (inactive) |
